Assay results: a collection of fitness landscapes (doi:10.1016/j.celrep.2020.107928)
The full ranking holds about 81,000 sequences; the median of “one-hybrid fitness for binding parS DNA” is about -0.17, and the highest 2% start at about 0.51. For the sample, the highest values were picked, then their nearest neighbours and some sequences at random.

B1: Caulobacter ParB omega fusion; a variant is named by its letters at X, in order, B8GW30 (parent)
chain: MESVVVGEPGMSEGRRGLGRGLSALLGEVDAAPAQAPGEQLGGSREAPIEILQRNPDQPRRTFREEDLEDLSNSIREKGVLQPILVRPSPDTAGEYQIVAGERAWRAAQRAGLKTVPIMVRELDDLAVLEIGIIENVQRADLNVLEEALSYKVLMEKFERTQENIAQTIGKSXSHVANXMRLLXLPDEVQSYLVSGELTAXHARAIAAAADPVALAKQIIEGGLSVRETEALARKAPNLSAGKSKGGRPPRVKDTDTQALESDLSSVLGLDVSIDHRGSTGTLTITYATLEQLDDLCNRLTRGI

Variants of: B1
Experiment: one-hybrid fitness for binding parS DNA (scaled: cognate 1, non-cognate 0); higher = stronger binding
Settings: with parS DNA site
How it was run: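 Values were rescaled so that cognate is 1 and non-cognate is 0. Each is a fitness, the log change in a variant's read ratio to wild type from Illumina reads of plasmids before and after selection, with three replicate libraries pooled and variants under 10 reads dropped. Selection of the Caulobacter ParB libraries, four specificity codons randomised, used E. coli USO with a HIS3 reporter, site 19 bp from the promoter, on M9-minus-histidine with 0.1 mM IPTG and 5 mM 3-AT for 48 hours at 37°C.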

Variant	one-hybrid fitness for binding parS DNA
GARV	≤ 0.2
QRMF	≤ 0.2
DTTA	≤ 0.2
KQTA	≤ 0.2
RTTA	0.612
DRTA	≤ 0.2
NQTA	≤ 0.2
NYTA	≤ 0.2
NRTA	≤ 0.2
RRTA	0.656
RQTA	0.574
EYTA	≤ 0.2
RYTA	0.582
NTTA	≤ 0.2
FTDF	≤ 0.2
KGIS	≤ 0.2
VCHR	≤ 0.2
EKES	≤ 0.2
KHQG	≤ 0.2
LHTY	≤ 0.2
DYTC	≤ 0.2
APHT	≤ 0.2
YEEE	≤ 0.2
RNTA	0.473
RDTA	≤ 0.2

Variant	one-hybrid fitness for binding parS DNA
RKTA	0.746
RMTA	0.6
RHTA	0.516
RETA	≤ 0.2
RGTA	0.376
RSTA	0.578
NLQR	≤ 0.2
HMPW	≤ 0.2
LVSL	≤ 0.2
QMTR	≤ 0.2
KAGR	≤ 0.2
GRLC	≤ 0.2
QTFT	≤ 0.2
ATQR	≤ 0.2
IINN	≤ 0.2
QNFC	≤ 0.2
RWTA	0.459
EFTA	≤ 0.2
EITA	≤ 0.2
DITA	≤ 0.2
RFTA	0.541
DFTA	≤ 0.2
AVTA	≤ 0.2
RPTA	≤ 0.2
RITA	0.55

Variant	one-hybrid fitness for binding parS DNA
RVTA	0.578
NVTA	≤ 0.2
RCTA	0.609
GLTC	≤ 0.2
TSQQ	≤ 0.2
VYNA	≤ 0.2
AYGG	≤ 0.2
SRQV	≤ 0.2
FRFR	≤ 0.2
ACAI	≤ 0.2
TPWT	≤ 0.2
GHMG	≤ 0.2
PGAS	≤ 0.2
RATA	0.586
NLTA	≤ 0.2
DATA	≤ 0.2
DLTA	≤ 0.2
RLTA	0.599
HHAP	≤ 0.2
NDPH	≤ 0.2
RCLD	≤ 0.2
KLRG	≤ 0.2
RIAQ	≤ 0.2
RIFR	≤ 0.2
RIAT	0.885

Variant	one-hybrid fitness for binding parS DNA
RIAM	0.367
RIFF	0.297
RIFT	0.834
QSSH	≤ 0.2
PVNK	≤ 0.2
RQKY	0.581
RQVD	≤ 0.2
RQKD	≤ 0.2
RQVN	0.316
RQKS	0.864
RQVS	0.937
RQVY	0.375
RQKP	≤ 0.2
RQYY	0.494
TGHV	≤ 0.2
GPHD	≤ 0.2
RANG	1
RANQ	≤ 0.2
RANE	≤ 0.2
RACG	0.971
RAYG	1.01
RARP	≤ 0.2
RAYD	≤ 0.2
RACY	0.435
RARD	≤ 0.2

Variant	one-hybrid fitness for binding parS DNA
RARG	0.956
RAYH	≤ 0.2
RACF	0.228
PSYN	≤ 0.2
WIKS	≤ 0.2
SDEV	≤ 0.2
WGFG	≤ 0.2
PYGM	≤ 0.2
CARA	≤ 0.2
PAYT	≤ 0.2
APAI	≤ 0.2
YGRH	≤ 0.2
RAGP	≤ 0.2
RASF	0.234
RASR	≤ 0.2
RAHK	≤ 0.2
RALG	1.01
RAHP	0.241
RASG	1
RALD	≤ 0.2
RALP	≤ 0.2
RAHG	1.01
RAGG	0.99
RAGH	0.268
ACSG	≤ 0.2

Variant	one-hybrid fitness for binding parS DNA
LMLS	≤ 0.2
QSHN	≤ 0.2
TPPK	≤ 0.2
GNDG	≤ 0.2
GGIR	≤ 0.2
HVTA	≤ 0.2
LPSV	≤ 0.2
VEFL	≤ 0.2
RADG	0.908
RAQY	0.469
RAQK	≤ 0.2
RAQG	1
RADN	0.372
RADD	≤ 0.2
QSRC	≤ 0.2
AVDS	≤ 0.2
RKHC	0.882
RKSD	≤ 0.2
RKRK	≤ 0.2
RKLC	0.921
RKLR	≤ 0.2
RKHM	0.21
RKSC	0.812
RKHQ	≤ 0.2
RKRM	0.281

Variant	one-hybrid fitness for binding parS DNA
RKRC	0.737
RKLM	0.272
RKSH	≤ 0.2
DVNN	≤ 0.2
VNYS	≤ 0.2
PWEG	≤ 0.2
NNLY	≤ 0.2
VLIA	≤ 0.2
VPYR	≤ 0.2
LEDT	≤ 0.2
PHLT	≤ 0.2
MREY	≤ 0.2
RKDF	≤ 0.2
RKDR	≤ 0.2
RKCH	≤ 0.2
RKDC	0.923
RKNC	0.806
RKYR	≤ 0.2
RKYQ	0.213
RKCD	≤ 0.2
RKNP	≤ 0.2
RKYC	0.925
RKCC	0.908
RKND	≤ 0.2
IKIT	≤ 0.2

Variant	one-hybrid fitness for binding parS DNA
LFDR	≤ 0.2
IRTA	≤ 0.2
MSDQ	≤ 0.2
EAWR	≤ 0.2
DRKV	≤ 0.2
LAGW	≤ 0.2
RPIL	≤ 0.2
QIFK	≤ 0.2
ANVG	≤ 0.2
RTHN	0.45
RTGM	0.33
RTGH	≤ 0.2
RTRQ	≤ 0.2
RTHG	1.01
RTHP	≤ 0.2
RTRN	0.396
RTLG	1.02
RTGG	0.997
RTLQ	≤ 0.2
RTLR	≤ 0.2
RTRG	0.908
DCRS	≤ 0.2
IAEG	≤ 0.2
SAYT	≤ 0.2
MHTF	≤ 0.2

Variant	one-hybrid fitness for binding parS DNA
PSYT	≤ 0.2
VTEN	≤ 0.2
RTYQ	≤ 0.2
NTYG	≤ 0.2
RTYG	1.02
HADL	≤ 0.2
RCPT	0.604
RIIN	0.379
RIPP	≤ 0.2
REPT	≤ 0.2
RPPT	≤ 0.2
RIPN	≤ 0.2
RIIT	0.715
RIPT	0.549
RIIK	≤ 0.2
YDNV	≤ 0.2
FNSY	≤ 0.2
TSTS	≤ 0.2
SATQ	≤ 0.2
RMWK	≤ 0.2
RLRL	≤ 0.2
KRHS	≤ 0.2
PLTH	≤ 0.2
RAQM	0.31
RAYR	≤ 0.2

Variant	one-hybrid fitness for binding parS DNA
RAHT	0.928
RACD	≤ 0.2
RAHM	0.329
RAYT	0.904
RACN	0.41
RAQT	0.894
RAQF	0.229
RAHH	0.26
RAYM	0.324
RACT	0.852
MLRS	≤ 0.2
GTET	≤ 0.2
SSAG	≤ 0.2
DLPN	≤ 0.2
DGPD	≤ 0.2
NYGR	≤ 0.2
SRPW	≤ 0.2
LATK	≤ 0.2
AQEG	≤ 0.2
QIWY	≤ 0.2
RAGR	≤ 0.2
RARQ	≤ 0.2
RANT	0.907
RAGT	0.92
RAGQ	≤ 0.2

Variant	one-hybrid fitness for binding parS DNA
RASQ	≤ 0.2
RART	0.836
RANN	0.434
RASY	0.459
RAST	0.911
RARF	0.28
RAND	0.215
PKYV	≤ 0.2
APEG	≤ 0.2
FICL	≤ 0.2
GDRF	≤ 0.2
VNRI	≤ 0.2
QPAD	≤ 0.2
QAKR	≤ 0.2
PSVL	≤ 0.2
PTYM	≤ 0.2
RAWN	0.384
RAWT	0.809
RADR	≤ 0.2
RADK	≤ 0.2
RALQ	≤ 0.2
RAWH	0.223
RALT	0.888
RADT	0.732
RALK	≤ 0.2

Variant	one-hybrid fitness for binding parS DNA
MCRN	≤ 0.2
QVLP	≤ 0.2
NHYR	≤ 0.2
EVTS	≤ 0.2
GHDR	≤ 0.2
HVTM	≤ 0.2
PTLD	≤ 0.2
TYDN	≤ 0.2
AAAL	≤ 0.2
LNIY	≤ 0.2
RCMP	0.232
RLMD	≤ 0.2
RCMS	1.01
RMML	≤ 0.2
RMMD	≤ 0.2
RIMS	1.04
RMMS	1.03
RPMS	≤ 0.2
RIMH	0.264
RLMN	0.459
RIMP	≤ 0.2
RLMS	1.04
THDG	≤ 0.2
EQQR	≤ 0.2
MVPW	≤ 0.2

Variant	one-hybrid fitness for binding parS DNA
ASII	≤ 0.2
PLHG	≤ 0.2
GYPH	≤ 0.2
CVTM	≤ 0.2
RSMN	0.402
RKMD	≤ 0.2
RKMS	0.876
RHMH	≤ 0.2
RRMN	0.4
RSMS	0.994
RKMN	0.372
RRMP	≤ 0.2
RSMH	0.245
RHMD	≤ 0.2
RHMS	0.966
RRMS	0.704
